Bioassay records as filed in PubChem BioAssay.
Most compounds without a hit are left out; they make up all but 3.5% or so of the library.
GPR151 activ = human GPR151 activation; Q8TDV0; PathHunter beta-arrestin GPR151 cells, luminescence; activation, % at 11.2 µM; 1% of 650,000 active; in the data active = activation above about 4.9%
Target sequence (Q8TDV0 whole entry, looked up): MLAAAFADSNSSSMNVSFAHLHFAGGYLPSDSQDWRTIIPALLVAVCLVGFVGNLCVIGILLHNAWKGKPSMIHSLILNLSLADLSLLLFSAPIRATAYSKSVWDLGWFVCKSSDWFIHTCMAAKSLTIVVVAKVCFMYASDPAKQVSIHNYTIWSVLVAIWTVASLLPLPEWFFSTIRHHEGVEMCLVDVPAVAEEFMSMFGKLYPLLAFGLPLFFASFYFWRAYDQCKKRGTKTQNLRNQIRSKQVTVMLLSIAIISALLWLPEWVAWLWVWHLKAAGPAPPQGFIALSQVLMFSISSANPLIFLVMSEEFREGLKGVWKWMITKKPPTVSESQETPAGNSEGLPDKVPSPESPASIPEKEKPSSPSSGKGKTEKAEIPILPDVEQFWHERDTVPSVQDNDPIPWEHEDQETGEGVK
FBW7 activator = activators of human E3 ligase FBW7; Q969H0; AlphaScreen FBW7–phospho-cyclin E peptide binding, activator screen; normalized activity (activation), % at 26.1 µM; 0.13% of 650,000 active; AID 1259310; in the data active = normalized activity above about 1.9%;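 also: purified mutant Fbw7 with reduced substrate affinity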
TEAD-YAP inh = TEAD-YAP interaction inhibition. inhibition, % at 9.12 µM. AID 1259422. HEK-TIYL cells, TEAD-Gal4/YAP UAS-luciferase luminescence. 1.4% of 640,000 active; in the data active = inhibition above about 32%
MITF inh = blocks human microphthalmia-associated transcription factor | AlphaScreen MITF homodimerization, bead proximity signal | 0.91% of 650,000 active | inhibition, % at 2.6 µM | AID 1259374 | O75030; in the data active = inhibition above about 50%
Large screens that a line does not name were inactive; ! = a repeat was not active.

COCCCNC(=O)/C(C#N)=C/c1cn(Cc2ccc(F)cc2)c2ccccc12	TEAD-YAP inh 44.5
CN(Cc1ccccc1)c1ccnc2c(-c3cccnc3)cnn12	none
CC(C)C(=O)Nc1cccc(C(=O)Nc2nnc(CCc3ccccc3)s2)c1	TEAD-YAP inh 47.3
CC(C)Cc1ccc(-c2cc(C(=O)N/N=C/c3ccncc3)[nH]n2)cc1	TEAD-YAP inh 45.3
NS(=O)(=O)c1ccc(Nc2nccc(-c3ccccc3)n2)cc1	none
O=C(c1ccco1)N1CCCC(c2nc(-c3ccncc3)ncc2-c2ccccc2)C1 (stereo not given)	none
COc1ccccc1CNc1nc(C)nc2sc(C)cc12	TEAD-YAP inh 48.2
CCn1c(O)c(N=NC(=O)c2ccc(C)nc2)c2ccccc21	none
O=C(Nc1ccc(-c2ccc([N+](=O)[O-])cc2)cc1)C1CC1	none
COC(=O)c1ccc(Oc2c(C(F)(F)F)oc3cc(O)ccc3c2=O)cc1	none
CCOCCn1cnc2sc(C(=O)Nc3cnc4ccccc4c3)c(C)c2c1=O	TEAD-YAP inh 79
O=C(Cn1cnc2ccccc21)N/N=C\c1ccccc1F	none
O=C(NC1CCN(Cc2ccccc2)CC1)c1ccc2nc(N3CCN(Cc4ccc5c(c4)OCO5)CC3)sc2c1	TEAD-YAP inh 44.3
Cc1ccc(CCNC(=O)c2cc(Sc3ccc(C)cc3)nc3ccccc23)cc1	none
Cc1cccc(NC(c2ccc(Cl)cc2)c2ccc3cccnc3c2O)n1 (stereo not given)	TEAD-YAP inh 90
COc1ccc(C2CC(=O)C3=C(C2)NC(C)=C(C(=O)OC2CCCCC2)C3c2cccc(C)c2)cc1OC (stereo not given)	TEAD-YAP inh 46.1
CCOC(=O)c1ccc(CN(Cc2ccc(OC)cc2)S(=O)(=O)c2ccc(Br)cc2)cc1	none
COC(=O)c1cc(S(=O)(=O)NCc2ccc(Cl)cc2)c[nH]1	none
[O-][n+]1onc2c3c4c(n(OCc5ccccc5)c3ccc21)CCCC4	none
CCOC(=O)c1c(C)[nH]c(C2=NNC(=NC3CC3)SC2)c1C	TEAD-YAP inh 78
Oc1c(Cl)cc(CN2CCCC2)c2cccnc12	TEAD-YAP inh 93.4, MITF inh 112.8
COc1cc(/C=C2\C(=O)ON=C2C)ccc1OCCc1ccccc1	TEAD-YAP inh 38
CCc1nnc2n1N=C(c1ccc3c(c1)OCCO3)CS2	TEAD-YAP inh 51
COc1ccc(/C=N/NC(=O)c2cc(C(C)(C)C)[nH]n2)cc1O	none
N#Cc1c(N)nc2sc(C(N)=O)c(N)c2c1-c1cccs1	TEAD-YAP inh 42
CC12Oc3ccc(Cl)cc3C(NC(=S)N1c1cccc(Br)c1)C2C(=O)Nc1ccc(Cl)cc1 (stereo not given)	none
COc1cccc(/C=N\Nc2cc(C)nc(-c3ccccc3O)n2)c1O	TEAD-YAP inh 39
COc1ccc(OC)c(/C=C2\N=C(c3cc(C)ccc3[N+](=O)[O-])OC2=O)c1	none
Cc1ccc(N2CC(=O)Nc3c(sc4nc(C)cc(C)c34)C2=O)cc1	none
CCOC(=O)CSc1ncnc2c1nnn2Cc1ccc(F)cc1	none
Cc1cc2c(o1)-c1c(oc3c(Br)cc(Br)cc13)CCC2C (stereo not given)	none
O=C(Nc1nc([N+](=O)[O-])cs1)c1ccc(Cl)cc1Cl	TEAD-YAP inh 88.5
Cc1cnc(CNC(=O)c2ccc3cncc(-c4ccccc4)c3n2)cn1	TEAD-YAP inh 63
CCC(=O)OCCNc1cc(SCc2ccccc2)c2nonc2c1[N+](=O)[O-]	none
Cc1ccc(S(=O)(=O)Nc2ccccc2/C=N/n2cnnc2)cc1	TEAD-YAP inh 51.0
COC(=O)c1ccc(C2Nc3ccc(C(=O)O)cc3C3C=CCC32)cc1 (stereo not given)	MITF inh 74.6
CCCCC/C=C/C=C1/C=CC(=O)[C@@H]1C/C=C\CCCC(=O)O	none (no result: FBW7 activator, TEAD-YAP inh)
Cc1ccc(CN2CCN3C(=O)[C@H](Cc4ccccc4)NC(=O)[C@H]3C2)s1	none
COc1ccc(/C=C/C(=O)Nc2cc([N+](=O)[O-])ccc2F)cc1OC	none
Nc1ncnc(N2CCCC2)c1[N+](=O)[O-]	TEAD-YAP inh 33.2
CCN1C(=O)C(=Cc2ccc(-c3ccc([N+](=O)[O-])cc3)o2)C(=O)N(CC)C1=S	none
CC1CC(C)CN(S(=O)(=O)c2ccc(C(=O)Nc3ncc(-c4ccccc4)s3)cc2)C1 (stereo not given)	none
COC(=O)C1CCN(C(=O)C2CCCN(C3CCN(Cc4ccccc4)CC3)C2)CC1 (stereo not given)	none
CCN1C(=O)C2C(c3ccc(O)c(OC)c3)NC(C)(C(=O)OC)C2C1=O (stereo not given)	TEAD-YAP inh 44.9
Cn1cccc1CN1CCN(C(=O)c2cccc(F)c2)CC1	none
Cc1ccc(C(=O)N2CCN3C(=O)[C@H](C)N(C)C(=O)[C@H]3C2)cc1	none
CC(=O)Nc1ccc(-n2c(C)cc(C=C3C(=O)c4ccccc4C3=O)c2C)cc1	TEAD-YAP inh 83
CCCN(CCC)Cc1c(C(=O)N/N=C/c2ccc(O)cc2O)nnn1-c1nonc1N	TEAD-YAP inh 71.0
CC1=Nc2cc(C(=O)NCCN(C)C)ccc2Sc2ccc(Br)cc21	TEAD-YAP inh 60.0
O=C(Nc1ccc(C23CC4CC(CC(C4)C2)C3)cc1)c1cc([N+](=O)[O-])ccc1Cl	none
O=c1oc2c(Br)cc(Br)c(O)c2s1	none
COc1cccc(/C=C2\NC(=S)NC2=O)c1O	TEAD-YAP inh 76
CC(=O)Nc1ccnn1C1CCN(Cc2cnc(-c3ccccc3C)nc2)CC1	TEAD-YAP inh 41
Cc1cccc(/C=C2\SC(=S)N(CCCC(=O)O)C2=O)c1	TEAD-YAP inh 75
Cc1c(NC(=O)/C(=C\c2ccccc2)NC(=O)c2ccccc2)c(=O)n(-c2ccccc2)n1C	FBW7 activator 1.9
Cc1ccc(C(=O)Nc2nc3ccc(S(C)(=O)=O)cc3s2)cc1	none
CCN(CC)c1ccc(/C=c2/sc3nc4ccccc4n3c2=O)cc1	TEAD-YAP inh 46
Cc1ccc2nc(NC(=O)c3cccc4ccccc34)sc2c1	TEAD-YAP inh 37.3
Cn1c(C(=O)NCCc2ccccc2)cc2sccc21	TEAD-YAP inh 41.3
CNC(=O)c1ncccc1Nc1cc(Nc2ccc3[nH]ncc3c2)ncc1C(F)(F)F	none
Cc1ccc(C(=O)N/N=C/c2ccc([N+](=O)[O-])s2)cc1	none
O=C(NCCN1CCOCC1)c1cccc(-n2ncc3cc(Nc4ccccc4Cl)ccc32)c1	none
O=C1NC(=S)N/C1=C/c1ccc(-c2cccc(Cl)c2)o1	none
O=C(/C=C/c1ccccc1)OCCN1CCOCC1	none
COc1ccc2nc(NS(=O)(=O)c3ccc(Cl)cc3)c(Nc3cccc(NC(C)=O)c3)nc2c1	none
N#Cc1cc2cc3c(cc2nc1SCC(=O)Nc1ccc(F)cc1)OCO3	none
COc1ccccc1-c1c(C(F)(F)F)oc2cc(OC(=O)N3CCOCC3)ccc2c1=O	TEAD-YAP inh 52
CCOC(=O)C1CCCN(Cc2ccc(OC)c(OC)c2OC)C1 (stereo not given)	none
CC(=O)Nc1ccc(-c2nc3ccc(C)cc3[nH]2)cc1	none
CCCOc1ccccc1/C=N/Nc1nn[nH]n1	none
CC(NCCc1ccc(O)cc1)C(O)c1ccc(O)cc1 (stereo not given)	none
CC(C)Oc1ccc(C(=O)Nc2cccc(F)c2)cc1	TEAD-YAP inh 43.4
